Experimental data reported in PubChem BioAssay AID493169 (National Center for Advancing Translational Sciences (NCATS), 2011).
Inconclusive results are not listed. Values without a mark were called inactive. Activity calls are given as the source filed them. The call rests on the fitted dose curve; in most records, active means well fitted inhibition curve with a large enough effect; inconclusive means small, poorly fitted or top-dose-only effect; inactive means flat fitted curve, though single readings scatter.

Assay: CHOP2 Reporter Counterscreen Assay for Inhibitors of Ubiquitin-specific Protease USP2a;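 further: activated enterokinase alone at 50 pM in a cell-free format rather than USP2a or CHOP2; nearly all actives have a fitted effect of over 55% in size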
Settings: purified enterokinase, fluorogenic substrate, 485/531 nm; series mostly up to 38.3 µM; activity change, negative = inhibition: at the top concentration
In short: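 Cell-free counterscreen with pre-activated enterokinase alone (50 pM final) in 20mM Tris-HCl pH 8.0, 2mM CaCl2, 2mM beta-mercaptoethanol, 0.05% CHAPS; compound preincubation 30 min RT, reporter substrate 25nM final, fluorescence read after 10 min (Ex 485/Em 531).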
On the % scale 0 is the no-effect control and ±100 the full control effect; potency means the concentration at half of the fitted maximal effect.

| Structure (SMILES) | Potency | activity change, negative = inhibition |
| --- | --- | --- |
| COc1ccc2[nH]c(=O)c(CN(C3CCCCC3)C(c3nnnn3Cc3ccco3)C(C)C)cc2c1 (stereo not given) | 10 µM (active) |  |
| COc1ccc(-c2nc(C#N)c(NCC3CCCO3)o2)cc1OC (stereo not given) |  | -2.04% |
| O=C(COc1ccccc1)N1CCN(C(=O)Cc2ccccc2)CC1 |  | 1.53% |
| O=C(Nc1ccccc1)c1cc(Cl)nc2ccccc12 |  | 2.73% |
| CC1CCCCN1CCNC(=O)CC1Oc2ccccc2NC1=O (stereo not given) |  | -1.06% |
| O=c1oc2ccccc2n1Cn1c(=O)oc2ccccc21 |  | -0.0721% |
| CCOc1ccc(Cn2nnc(C(=O)NCc3ccccc3)c2N)cc1 |  | 0.856% |
| Cc1ccc(/C=C2/SC(=S)N(c3ccc(S(=O)(=O)Nc4nccs4)cc3)C2=O)cc1 | 12.6 µM (active) |  |
| O=C(COC(=O)/C=C/c1ccc(Cl)cc1)NC1CC1 |  | 1.41% |
| CCCn1c(C)cc(C)c(C#N)c1=O |  | 0.326% |
| Cc1ccc(C(=O)N/C(=C/c2ccco2)C(=O)Nc2cccc(C(=O)O)c2)cc1 | 10 µM (active) |  |
| N=c1sccn1CC(=O)Nc1ccc(S(=O)(=O)N2CCOCC2)cc1 |  | 10.2% |
| O=C1NC(=Nc2ccc3ccccc3c2)S/C1=C/c1ccco1 | 10 µM (active) |  |
| CC(CN1CCCCC1)OC(=O)c1ccc(Cl)cc1 (stereo not given) |  | 0.866% |
| CN1CCN(Cc2c(O)ccc3c(=O)c(Oc4ccccc4Cl)c(C(F)(F)F)oc23)CC1 |  | 5.85% |
| Nc1c(C(=O)NCC2CCCO2)sc2nc3c(c(-c4ccco4)c12)CC/C3=C\c1ccco1 (stereo not given) | 3.16 µM (active) |  |
| CNS(=O)(=O)c1cccc(C(=O)OCC(=O)c2cc(C)n(-c3ccc4c(c3)OCO4)c2C)c1 |  | 8.11% |
| O=C(c1ccc(CS(=O)(=O)c2ccc(Br)cc2)o1)N1CCCC1 |  | -2.08% |
| C#CCOCCOCCOCCNc1nc(N2CCN(C(=O)CCCCCCCCCCNC(=O)Cn3cc(CCCCCN)nn3)CC2)nc(N2CCN(C(=O)CCCCCCCCCCNC(=O)[C@H](CO)n3cc(CCCCCN)nn3)CC2)n1 | 11.2 µM (active) |  |
| CCCCc1ccc(/C=C2/C(=O)ON=C2c2ccccc2)s1 |  | -1.37% |

| Structure (SMILES) | Potency | activity change, negative = inhibition |
| --- | --- | --- |
| COc1ccc(NC(=O)CSc2nc3sc(C)cc3c(=O)n2C)c(OC)c1 |  | -4.63% |
| COc1ccc(C(=O)Nc2ccc(N3CCCC3)cc2)cc1OC |  | 0.701% |
| Cc1noc(/C=C/c2ccco2)c1S(=O)(=O)N1CCC(C(=O)N2CCc3ccccc3C2)CC1 |  | -1.98% |
| Cc1ccc(C(=O)NCc2ccc3c(c2)OCO3)cc1N1CCCC1=O |  | 2.1% |
| NS(=O)(=O)c1cc(C(=O)NC2CCSc3ccccc32)ccc1Cl (stereo not given) | 10 µM (active) |  |
| CC(=O)OCC(=O)Nc1ccc(Cl)cc1Cl |  | -2.04% |
| CC(=O)c1ccc(Nc2ncnc3c2oc2ccccc23)cc1 |  | -0.29% |
| Cc1ccc(NC(=O)c2cc(-c3ccco3)nc3ccccc23)cc1S(=O)(=O)N1CCOCC1 | 7.08 µM (active) |  |
| O=C(COC(=O)c1cccc(S(=O)(=O)N2CCc3ccccc32)c1)NC1CCS(=O)(=O)C1 (stereo not given) |  | 7% |
| CNC(=O)NC(=O)CSc1ccc(NC(C)=O)cc1 |  | -0.346% |
| COc1ccc(-c2noc(CSc3nnc(Cc4ccccc4)n3-c3ccc(Cl)cc3)n2)cc1 |  | -4.97% |
| Cc1cc(C)n(C(=O)c2cccc(S(=O)(=O)N3CCCC3)c2)n1 |  | 5.71% |
| O=C(CSCc1cnn(-c2ccccc2)c1-n1cccc1)NCC1CCCO1 (stereo not given) |  | 4.45% |
| CN(C)S(=O)(=O)c1cccc(NC(=S)NNC(=O)c2cc3ccccc3cc2O)c1 |  | -15.3% |
| C#CCOCCOCCOCCNc1nc(N2CCN(C(=O)CCCCCCCCCCNC(=O)Cn3cc(CCCCCN)nn3)CC2)nc(N2CCN(C(=O)CCCCCCCCCCNC(=O)Cn3cc(CCCCCN)nn3)CC2)n1 | 10 µM (active) |  |
| COC1=CCC2([N+](=O)[O-])CN(CCO)CC1([N+](=O)[O-])C2 (stereo not given) |  | -0.623% |
| O=C(CSc1nc(N2CCCCC2)nc(N2CCCCC2)n1)N1CCN(c2ccccc2)CC1 |  | 0.634% |
| CCC(C)(C(=O)NC1CCCCC1)N(C(=O)C1CCC(=O)N1)c1ccccc1 (stereo not given) |  | -1.78% |
| COc1ccc(CC(NC(C)=O)C(=O)NC2CCN(c3nc(C)cc(C)c3C#N)CC2)c(OC)c1 (stereo not given) |  | -0.767% |
| CCOC(=O)c1c(-c2ccc(C)o2)csc1NC(=O)COC(=O)c1ccc(NC(N)=O)cc1 |  | -18.1% |
